Results as given in PubChem BioAssay (NCATS).
Results filed as inconclusive are left out. Activity calls are given as the source filed them. Calls follow the shape of the dose curve; as a rule, active = well fitted cell-killing curve with a large enough effect; inconclusive = small, poorly fitted or top-dose-only effect, or effect the other way; inactive = no such curve, though single readings can be large or run the other way.

Assay: Viability qHTS for spleen associated tyrosine kinase inhibitor (SYKi) drug resistant MV4-11 cells (AID 1963824); also: nearly all actives have a fitted effect of over 35% in size
Settings: SYKi-resistant MV4-11 viability, CellTiter-Glo, 72 h; series mostly up to 45 µM
Text: Department of Medicine, Hematology/Oncology
University Hospital Frankfurt, Germany.
Trials have shown promising clinical activity of the selective SYK inhibitor entospletinib in patients with high expressing HOXA9/MEIS1 acute leukemias. As the development of resistance mechanisms is a common problem in the use of targeted drugs, we performed a chemical library screen to identify drug sensitivities in SYK inhibitor resistant AML cells. […] Glucocorticoids are potent immunosuppressants which work in part by inhibiting the transcription of cytokine genes.
Described herein is a viability screen to look for activity in the SYK inhibitor drug resistant cell line against four NCATS compound libraries (MIPE 5.0, NPC, NPACT, and Kinase) totaling 11372 compounds. Active hits were reacquired for confirmation and further secondary assay testing.
SEQUENCE No. (e.g., 1, 2, 3, etc.); […] (e.g., Cells, Incubation, Reagent, etc.); VALUE; DESCRIPTION.
1; Media; 2uL; white, solid-bottom Corning assay plate.
2; Compounds; 23nL; Echo acoustic dispenser.
3; Cell; 5uL; 500 cells per well.
4: Incubation; 72hr; 37 C, 5% CO2, 95% humidity.
5; Reagent; 3uL; CellTiter-Glo reagent (Promega).
6; Incubation; 10min; room temperature.
7; Detection; Luminescence; ViewLux plate reader (PerkinElmer).
NOTES (numbers refer to Sequence numbers above
1. Quantitative high-throughput screening (qHTS) of small molecule compounds was conducted on drug resistant SYKi MV4-11 cell line.
2. Twenty-three nanoliter of small molecule compounds were added to each assay plates using the Echo acoustic dispenser (Beckman Coulter).
3. Cells were seeded into the assay plates at a final density of 500 cells in 5uL of media per well using the Multidrop Combi dispenser.
4. Plates were covered with stainless steel gasketed lids and incubated for 72 hours at standard cell culture conditions.
5. Viability was assessed by adding 3uL of CellTiter-Glo detection reagent (Promega).
6. Plates were covered with gasket lids and incubated for 10 minutes at room temperature.
7. Luminescence was measured on a ViewLux plate reader (PerkinElmer).
Potency is read from the fitted curve at half-maximal effect.

Row | Structure (SMILES) | Potency
1 | CC1(C)CC[C@]2(NC(=O)C(C)(F)F)CC[C@]3(C)[C@H](C(=O)C=C4[C@@]5(C)C=C(C#N)C(=O)C(C)(C)[C@@H]5CC[C@]43C)[C@@H]2C1 | 2.63 µM (active)
2 | COC(=O)[C@]12CCC(C)(C)C[C@H]1[C@H]1C(=O)C=C3[C@@]4(C)C=C(C#N)C(=O)C(C)(C)[C@@H]4CC[C@@]3(C)[C@]1(C)CC2 | 2.63 µM (active)
3 | Nc1ccn(CC(CO)OCP(=O)(O)O)c(=O)n1 (stereo not drawn) | inactive
